Hit rate of the full screen: of about 270,000 compounds, about 1,100 (0.41%) were called active. About 3% were inconclusive and are not listed. The full list was thinned out, with actives kept by preference. Values without a mark were called inactive. Calls follow the shape of the full dose curve.

Here are results for 53 compounds from PubChem BioAssay AID2326 (National Center for Advancing Translational Sciences (NCATS), 2010).
Potency is read from the fitted curve at half-maximal effect.

The nature of this test: qHTS Assay for Inhibitors of Influenza NS1 Protein Function. Also: actives are rising curves; nearly all actives have a fitted effect of over 50% in size. The conditions noted are these: series mostly up to 46.1 µM; activity, positive = more growth: at the top concentration. The source says: NIH Chemical Genomics Center [NCGC]
NIH Molecular Libraries Probe Centers Network [MLPCN]
Assay Submitter (PI): Daniel Engel
Influenza is a world-wide public health problem and emerging forms of the virus have the potential to cause a pandemic of equal or greater magnitude to the outbreaks recorded in 1918, 1957 or 1968. Vaccine development is proceeding and there also exist two classes of anti-influenza compounds. However these therapeutic modalities are neither fully effective nor widely enough available to fulfill global needs. In addition their potential usefulness against newly emergent strains is not known. Efforts are needed to develop novel agents against influenza virus, including broad-spectrum agents. Identification of small molecules that inhibit NS1 function either directly or by interfering with specific cellular pathways may be a key to increasing our defense against the virus.
We have miniaturized and optimized a cell based assay in which NS1 from influenza A is expressed in the budding yeast S. cerevisiae. NS1 is a multi-functional protein that counters the host innate immune response and facilitates viral versus cellular gene expression. Expression of NS1 causes a pronounced slow growth phenotype in yeast due to its intrinsic molecular activities. Small molecules that suppress the slow growth phenotype can be identified by a straightforward growth recovery assay using optical density (OD) as the measurement. The same yeast strain not expressing NS1 was used as positive control in the yeast growth recovery assay.
The yeast S. cerevisiae control and NS1 expressing cells were kindly supplied by laboratory of Dr. Daniel Engel, University of Virginia. Yeast starter cultures were stored in single use aliquots at -80C.
1. Yeast culture medium per liter: 1.2 g Yeast Nitrogen Base (w/out amino acids and Ammonium Sulphate), 5.0g Ammonium Sulphate, 0.77g -URA DO (drop-out) Supplement, adjust pH to 6.0. Adjust to 2% glucose prior to inoculating with yeast.
2. Yeast assay medium: 1.2 g Yeast Nitrogen Base (w/out amino acids and Ammonium Sulphate), 5.0g Ammonium Sulphate, 0.77g -URA DO (drop-out) Supplement, adjust pH to 6.0. Adjust to 2% D-galactose prior to inoculating with yeast.
1. Inoculate 100 mls of yeast culture medium with 1 ml of frozen yeast aliquote. Incubate overnight at 30C, 250RPM.
2. Harvest overnight culture at 4000 RPM and wash pellet with 15 mls H2O 3x.
3. Re-suspend washed pellet in 10 mls of yeast assay medium.
4. Prepare a 1:100 dilution of re-suspended culture in yeast assay medium.
5. Dispense 3.5 ul per well of reagents in step 4 in columns 2-48 in a black clear bottom 1536 well plate.
6. Dispense 3.5 ul per well of yeast assay medium in column 1 only.
7. Transfer 23 nl of compound per well.
8. Dispense 3.5 ul per well of yeast assay medium in columns 1-48.
9. Read plate using Viewlux protocol for optical density 600 (OD600) using excitation filter 600nm.
For `Clc1ccccc1CSc1nnc(-c2ccco2)c(-c2ccco2)n1`, the “activity, positive = more growth” value is 10.7%. In the case of `Cn1c(CC(=O)Nc2ccccc2)nnc1SCC(=O)c1ccccc1`, the Potency was 11.2 µM (active). As for `CCc1cccc(CC)c1NC(=S)NCc1ccc2[nH]c(C)cc2c1`, the “activity, positive = more growth” value was 18.4%. The same measure, in the same setting: next, `O=C(/C=C/c1ccc(Cl)c([N+](=O)[O-])c1)c1ccc(O)cc1`: -3.76%.

Consider `COC(=O)c1c(NC(=O)c2cccs2)sc2c1CCCC2`, for which the Potency is 2.24 µM (active). Regarding `Cc1cc(C)c(SCCc2ccncc2)c(C)c1`, the “activity, positive = more growth” value is -40.4%. On the same count and under the same terms, next, `O=C(CC1N=C2c3ccccc3N=C(SCc3ccccc3Cl)N2C1=O)NCc1ccco1` (stereo not drawn): 8.45%. For the compound `O=C(N/N=C/c1ccccc1O)C1CCCC1`, the “activity, positive = more growth” value was -10.7%. In the case of `CSCc1nnc(NC(=O)c2ccc(S(=O)(=O)N3CCCCC3C)cc2)o1` (stereo not drawn), the “activity, positive = more growth” value was -18.6%.

Regarding `COc1ccc2[nH]c(C(=O)N/N=C/c3cc(OC)c(OC)c(OC)c3)cc2c1`, the “activity, positive = more growth” value was -2.63%. Consider `CC(C(=O)O)N1C(=O)c2cccc3cccc1c23` (stereo not drawn), for which the Potency was 14.1 µM (active). `O=C(O)CC(Cn1cnnn1)c1ccccc1` (stereo not drawn): the Potency is 8.91 µM (active). Regarding `COc1ccccc1Cn1c(CO)nc2ccccc21`, the “activity, positive = more growth” value is 2.42%. On the same count and under the same terms, next, `Cc1cccc(N2C(=O)N3[C@H](c4ccc(F)cc4)[C@@H]4C(=O)N(C5CCCCC5)C(=O)[C@@H]4[C@]3(Cc3ccccc3)C2=O)c1`: 4.58%; `COc1ccc(Nc2nc(Cl)nc(NCc3ccco3)n2)cc1`: 12.3%; `COc1ccc(Oc2cn[nH]c2-c2ccc(OC)cc2O)cc1`: -65.9%. On the same count and under the same terms, next, `COc1ccc(CNC(=O)CCC(=O)Nc2nnc(C(C)C)s2)cc1`: 2.26%.

On to `O=C(N/N=C/c1cccc(OCc2ccccc2)c1)c1ccc(Br)o1`, for which the “activity, positive = more growth” value is -38.4%. With `Cc1cccc(Nc2nc(-c3ccccc3)cs2)n1`, the “activity, positive = more growth” value is -2.79%. Same read-out and setting: next, `O=C(Cc1ccc(Cl)cc1)NC(=S)Nc1ccccc1O`: 5.46%; `CCc1ccc(C(=O)OCC(=O)Nc2cccc(S(=O)(=O)NC3=NCCCCC3)c2)cc1`: -22%; `COc1ccc(CCc2nc(-c3cccs3)no2)cc1`: -25.1%. As to `O=C1c2cccc(OCC(=O)N3N=C(c4cccs4)CC3c3ccc(F)cc3)c2CCN1Cc1ccccc1` (stereo not drawn), the Potency is 5.01 µM (active). Take `Cc1ccc(NC(=S)Nc2ccc(F)cc2)cc1`: the “activity, positive = more growth” value is -5.2%. The same measure, in the same setting: then `Cc1ccc(O)c(CNc2nc3ccccc3[nH]2)c1`, with 15.3%. The same measure, in the same setting: then `COCCCNc1nc2c(-c3cccc(C)c3)nnn2c2ccc(Cl)cc12`, with -31.8%. On the same count and under the same terms, then `O=C(NC(=S)N1CCCCC1c1cccnc1)c1ccccc1` (stereo not drawn), with -11%.

Take `COc1ccc(CNC(=O)[C@H](Cc2c[nH]c3ccccc23)NC(C)=O)cc1OC`: the “activity, positive = more growth” value was 4.97%. Still for that read-out and setting: next, `COc1ccc(-n2nc(C(=O)NCC(=O)N3CCCCCC3)c3ccccc3c2=O)cc1Cl`: 20.2%. With `O=C(CCCN1C(=O)/C(=C/c2cccs2)SC1=S)Nc1ccc(O)cc1`, the “activity, positive = more growth” value was -5.71%.

For the compound `COc1ccc(NC(=O)CN2CCN(S(=O)(=O)c3ccc(F)cc3)CC2)cc1Cl`, the “activity, positive = more growth” value was -4.2%. In the case of `CN(C)S(=O)(=O)N1CCC(Oc2cccc(C(=O)NCCCC3CCCC3)c2)CC1`, the “activity, positive = more growth” value is -0.22%. With `O=C(/C=C/c1ccc([N+](=O)[O-])o1)NNC(=O)c1ccc(F)cc1`, the “activity, positive = more growth” value is -0.933%. Consider `Cc1cc(Br)ccc1NC(=S)NC1CCCC1`, for which the “activity, positive = more growth” value was -89.5%. Take `O=C(Cc1cc(=O)[nH][nH]1)N/N=C/c1ccccc1[N+](=O)[O-]`: the Potency was 8.91 µM (active). On to `COc1cccc(-n2c(SCC(=O)NC3CCCCC3)nc3n[nH]c(C)c3c2=N)c1`, for which the Potency was 3.16 µM (active). As for `Cc1ccc(C(=O)Nc2nnc(C3=COCCO3)o2)cc1C`, the “activity, positive = more growth” value is 1.01%. `O=c1c2ccccc2ncn1/N=C/c1ccccc1`: the “activity, positive = more growth” value was -8.05%. In the case of `CCCCNC(=O)CSc1nc2n[nH]c(C)c2c(=N)n1-c1cccc(Cl)c1C`, the “activity, positive = more growth” value is 9.85%. The same measure, in the same setting: then `CCCCNC(=O)CCn1nc(-c2ccc(Cl)cc2)ccc1=O`, with -1.2%; and `O=C(Cc1cccs1)NCc1cccc(C(F)(F)F)c1`, with 2.72%. Regarding `O=c1[nH]c(N2CCOCC2)nc2ccccc12`, the “activity, positive = more growth” value is 24.1%. Still for that read-out and setting: then `CN(Cc1cnccn1)C(=O)c1cc(COc2cccc(C(F)(F)F)c2)on1`, with -12.1%; and `Cc1ccc(O)c(/C=N/NC(=O)COc2ccc3c(C)cc(=O)oc3c2)c1`, with 1.86%. Turning to `O=S(=O)(NCc1ccc(Cl)cc1Cl)c1cccs1`, the “activity, positive = more growth” value was -58.9%. On to `N#Cc1c(-c2cccs2)nc(SCC(=O)c2ccc(Br)cc2)[nH]c1=O`, for which the Potency was 3.16 µM (active). For `CC(=O)c1cccc(OCc2cc(C(=O)NC(C)Cc3cccnc3)no2)c1` (stereo not drawn), the “activity, positive = more growth” value was 1.99%. `Cc1c(C)n(Cc2ccc(Cl)cc2)c2ccc(C(=O)NCCCN3CCOCC3)cc12`: the “activity, positive = more growth” value is 2.54%. Consider `CC1CCN(C2=NC(=O)/C(=C/c3ccc(O)cc3)S2)CC1`, for which the “activity, positive = more growth” value was 15%. As for `CCc1ccc(-c2nc(SCC(=O)NC3CCCC3)n[nH]2)cc1`, the “activity, positive = more growth” value is 0.78%.

On to `COc1cccc(CN(C)CC(O)COC(c2ccccc2)c2ccccc2C)c1` (stereo not drawn), for which the “activity, positive = more growth” value was 2.51%. As to `Cc1cc(=O)[nH]c(SCc2cc(Cl)ccc2OC(F)F)n1`, the Potency was 3.16 µM (active).

As to `COc1cc(CNCc2ccc(OC)c3ccccc23)cc(OC)c1OC`, the “activity, positive = more growth” value is 12.4%.
